TGFb SMAD3 inh – TGF-b pathway inhibition; hit rate 1.2% among 410,000; HepG2 CAGA-GFP TGF-b/SMAD3 reporter, GFP fluorescence, 18 h; TGF-beta stimulated, 500 pg/mL final; AID 588855; Potency, µM (series often up to 46.1 µM), inactives show at the highest dose activity, negative = inhibition, usual class: inhibitors; further: potency means the concentration at half of the fitted maximal effect; on the % scale 0 is the no-effect control and ±100 the full control effect; nearly all actives have a fitted effect of over 65% in size
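Cell-based qHTS in HEPG2 carrying a CAGA-GFP Smad reporter; compounds added before 500 pg/mL final TGF-beta, 18 h incubation at 37 degrees C, GFP fluorescence quantified per cell by imaging cytometry.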
TDP1 cell CPT – DT40-hTDP1 cell growth loss with CPT; chicken DT40 Tdp1-/-;hTDP1 cells + 20 nM CPT, ATP luminescence, 48 h; Potency, µM (doses to about 46.2 µM), inactives show at the highest dose activity change, negative = growth inhibition, most hits filed as inhibitors; hit rate 12% among 420,000; further: potency means the concentration at half of the fitted maximal effect; on the % scale 0 is the no-effect control and ±100 the full control effect; nearly all actives have a fitted effect of over 55% in size
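Cell growth measured by CellTiter-Glo luminescence after a minimum 48 h, 37 C compound exposure with 20 nM CPT in Tdp1-knockout DT40 cells stably expressing hTDP1, seeded 400/well; qHTS titration format.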
HepG2 tox – counter-screen for TGF-b inhibitors: cytotoxicity in HepG2 cells; hit rate 0.76% among 410,000; HepG2 CAGA-GFP viability, ATP luminescence, 18 h; Potency, µM (highest dose often 46.1 µM), for inactives: at the top dose activity change, negative = cytotoxicity, usual class: cytotoxic; AID 588856; further: potency means the concentration at half of the fitted maximal effect
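HepG2 CAGA-GFP cells (1000/well, DMEM with 1% FBS) received compound, then TGF-beta at 500 pg/mL final, and were incubated 18 hours at 37 degrees C. Viability was read by CellTiter-Glo luminescence. Media-only wells were set as complete cell-killing and DMSO as no toxicity.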
TDP1 block – TDP1 (human) enzyme inhibition; Q9NUW8; recombinant TDP1, AlphaScreen DNA substrate cleavage; Potency, µM (top dose mostly 130 µM), without a hit: at the highest dose activity change, negative = inhibition, usual class: inhibitors; hit rate 0.28% among 350,000; AID 485290; further: potency means the concentration at half of the fitted maximal effect; on the % scale 0 is the no-effect control and ±100 the full control effect; nearly all actives have a fitted effect of over 40% in size
Target sequence (Q9NUW8 whole entry, looked up): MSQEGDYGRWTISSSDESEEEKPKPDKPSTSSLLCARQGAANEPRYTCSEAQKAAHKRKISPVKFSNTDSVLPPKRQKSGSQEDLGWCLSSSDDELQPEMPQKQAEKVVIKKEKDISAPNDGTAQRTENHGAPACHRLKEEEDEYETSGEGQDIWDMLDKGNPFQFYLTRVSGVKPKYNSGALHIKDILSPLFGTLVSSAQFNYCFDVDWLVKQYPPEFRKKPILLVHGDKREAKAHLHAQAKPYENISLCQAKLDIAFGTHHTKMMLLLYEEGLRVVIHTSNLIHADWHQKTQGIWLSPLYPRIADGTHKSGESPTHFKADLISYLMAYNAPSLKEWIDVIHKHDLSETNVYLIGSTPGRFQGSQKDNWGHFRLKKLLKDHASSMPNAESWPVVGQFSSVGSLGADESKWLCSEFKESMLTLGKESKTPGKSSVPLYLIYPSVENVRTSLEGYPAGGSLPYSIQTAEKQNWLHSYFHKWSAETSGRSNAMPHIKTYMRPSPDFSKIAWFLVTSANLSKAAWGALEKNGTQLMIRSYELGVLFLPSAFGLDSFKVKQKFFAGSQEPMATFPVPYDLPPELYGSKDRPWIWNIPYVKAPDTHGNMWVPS
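AlphaScreen read-out: signal falls as enzyme removes the 3' tyrosine-FITC from a 5'-biotinylated DNA oligo (15 nM, 5 min, RT). Enzyme was E. coli-made recombinant Tdp1 at 1 nM, exposed to compound for 15 min beforehand; beads 10 ug/ml, 10 min.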
DT40 TDP1 no CPT – qHTS for Inhibitors of human tyrosyl-DNA phosphodiesterase 1 (TDP1): qHTS in cells in absence of CPT. Potency, µM (titrated, usually from 46.2 µM), inactives show at the top dose activity change, negative = growth inhibition, hits mostly inhibitors. hit rate 15% among 420,000. DT40 Tdp1-/- hTDP1 cells, no CPT, ATP luminescence, 48 h; further: potency means the concentration at half of the fitted maximal effect; on the % scale 0 is the no-effect control and ±100 the full control effect; nearly all actives have a fitted effect of over 55% in size
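Compound effects on proliferation are scored in DT40 Tdp1-/-;hTDP1 cells in the absence of CPT. ATP levels (CellTiter-Glo luminescence) are recorded after a ≥48 hr, 37 °C incubation.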
IL1B secr inh – blocks inflammasome-driven IL-1 beta release. THP-1 LPS/ATP IL-1B secretion, AlphaLISA, 16 h; stronger effect = lower value. activity change, % at 57.5 µM. hit rate 4.7% among 360,000; in the data active means activity change below about -50%; inconclusive means mostly about -30% to -49%; further: on the % scale 0 is the no-effect control and ±100 the full control effect
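Secreted IL-1B measured by AlphaLISA bead assay after 16 h compound exposure of THP-1 cells; compounds (final up to 57.5 uM) added 1 h before LPS (250 ng/mL) and ATP (1.25 mM) stimulation; lower signal means less secretion.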
* hit, by the source's call; ? = inconclusive; . = no result given; ! = not confirmed by another sample; [ ] = another dose, or the depositor's remark. Compounds with a hit are over-represented: about 19% of the library has one in this group of screens. Unless noted, the call rests on the fitted dose curve; in most records, active means well fitted curve in the direction sought with a large enough effect; inconclusive means small, poorly fitted or top-dose-only effect, or another doubt; inactive means no such curve, though single readings can be large; an effect the other way counts as inactive or inconclusive.

SMILES	TGFb SMAD3 inh	TDP1 cell CPT	HepG2 tox	TDP1 block	DT40 TDP1 no CPT	IL1B secr inh
COc1ccc(C=C2CCc3ccccc3C2=O)cc1	?	?	-88%	.	?	1
CC(=O)c1cccc(NC(=O)CCCCCn2nnc3ccccc3c2=O)c1	8%	22%	33%	.	-28%	71
Cc1ccc(NC(=O)c2noc3c2CC(C(C)(C)C)CC3)cc1 (centres undefined)	13%	?	-40%	-2%	23µM*	-27
CCCN1C(=O)/C(=N\OCC(=O)NC23CC4CC(CC(C4)C2)C3)c2ccccc21	-2%	16µM*	-11%	5%	16µM*	-4
COc1ccc(CNC(=O)CCNC(=O)c2ccco2)cc1OC	10%	-2%	1%	-5%	6%	6
COc1ccc2[nH]c3c(c2c1)CC(C)NC3=O (centres undefined)	5%	?	1%	4%	7.3µM*	?
CCc1cccc(CC)c1NC(=O)CN1CCN(S(=O)(=O)c2ccccc2)CC1	?	-14%	-41%	3%	-16%	-3
COc1ccc(C2C=C(c3ccccc3)Nc3nc(NC(=O)/C=C/c4ccc(F)cc4)nn32)cc1 (centres undefined)	1%	21µM*	-2%	0%	21µM*	.
O=C(CCC(=O)N1CCN(S(=O)(=O)c2ccc3ccccc3c2)CC1)NCC(F)(F)F	6%	-1%	7%	0%	-3%	6
Cc1c([N+](=O)[O-])cc(N2C(=O)C=CC2=O)cc1[N+](=O)[O-]	2%	0.73µM*	0%	.	1.6µM*	-15
COc1cc(OC)c2c(-c3cccc(-c4ccc(O)cc4)c3)cc(=O)oc2c1	?	?	-19%	3%[56.1 µM]	16µM*	73
COc1ccccc1-c1nnc2sc(COc3ccc(Cl)cc3)nn12	-14%	?	-30%	6%	16µM*	-86*
COc1ccc(NC(=O)c2ccc(Br)c(S(=O)(=O)N3CCOCC3)c2)cc1	1%	-20%	6%	2%	?	-1
O=C(NCC1CCCN1S(=O)(=O)c1cccs1)c1ccccc1F (centres undefined)	0%	-27%	-24%	0%	?	-3
COc1ccc2c(c1)c(=O)c(S(=O)(=O)c1ccc(Cl)cc1)cn2C	2%	-30%	7%	4%	?	.
C#CCCCO/N=C1/C[C@@H](O)[C@@H](O)[C@@H]2[C@@H]3C(=O)N(C(C)(C)C)C(=O)[C@H]3CC[C@@H]12	.	.	.	8%[21 µM]	.	.
O=c1[nH]cc(CCc2ccccc2)c(=O)[nH]1	3%	-16%	-6%	.	-2%	12
CN(CCCC(=O)NCc1ccc2c(c1)OCO2)S(=O)(=O)c1ccc([N+](=O)[O-])cc1	-25%	?	-39%	4%	23µM*	-3
Cc1nc2c(ccc3nc(NC(=O)C4CC4)sc32)s1	?	?	3%	-5%	?	?
NNC(=O)c1sc2nc(N3CCOCC3)c3c(c2c1N)CCCC3	?	-29%	-16%	7%	?	-12
CCN(CC)S(=O)(=O)c1ccc(N2CCCCC2)c(NC(=O)/C=C/c2cc(OC)c(OC)c(OC)c2)c1	0%	?	-20%	-1%	12µM*	0
Cc1ccoc1C(=O)Nc1cccc2ccccc12	-1%	9.2µM*	-28%	.	21µM*	-10
COc1cc2c(C(=O)N3CCN(c4cccc(C(F)(F)F)c4)CC3)cn(CC(C)C)c(=O)c2cc1OC	11µM*	16µM*	-27%	1%	18µM*	.
Cc1oc2ccc(O)c(CN3CCN(Cc4ccccc4)CC3)c2c1C(=O)Nc1cccc(Cl)c1C	0%	16µM*	-6%	-4%	-77%	.
O=C1c2ccccc2S(=O)(=O)c2cc(N3CCN(c4ccccc4)CC3)ccc21	5%	?	-2%	.	16µM*	9
SMILES	TGFb SMAD3 inh	TDP1 cell CPT	HepG2 tox	TDP1 block	DT40 TDP1 no CPT	IL1B secr inh
CCOC(=O)c1cc(C)n(CC2CCC(C(=O)Nc3cccc(C)c3)CC2)c1C (centres undefined)	?	18µM*	-13%	6%	?	.
O=C(/C=C/NNC(=O)c1ccc(Br)cc1)c1ccccc1	-5%	2.9µM*	-28%	8%	4.1µM*	8
CC(=O)N1c2c(cc(Br)cc2S(=O)(=O)Nc2c(C)n(C)n(-c3ccccc3)c2=O)CC1C (centres undefined)	62%	-1%	8%	1%	-13%	20
Cc1ccc(C(=O)N/C(=C\c2ccc(-c3ccc([N+](=O)[O-])cc3)o2)C(=O)NC2CCS(=O)(=O)C2)cc1 (centres undefined)	-13%	21µM*	-15%	0%	?	-18
Cc1nn(Cc2cccc(C(=O)Nc3ccn(Cc4ccccc4F)n3)c2)c(C)c1[N+](=O)[O-]	-7%	23µM*	-8%	2%	?	0
O=C(NCc1cccnc1)c1cc(C2CCCCN2C(=O)c2cccs2)on1 (centres undefined)	6%	-29%	-15%	.	-26%	18
CCc1nc2ccc(C(=O)NCc3ccc(OC)cc3)cn2c1N(C)Cc1ccc(OC)cc1	0%	?	-23%	.	21µM*	-11
CCCn1c(C)nc2c(NCCN(C(C)C)C(C)C)nc(C)nc21	.	.	.	4%	.	.
CC(Nc1ncnc2sccc12)c1ccccc1 (centres undefined)	-12%	2.6µM*	-8%	8%	0.92µM*	-8
O=C(CCCC(=O)c1ccc(F)cc1)c1ccc(F)cc1	-2%	0%	-6%	.	6%	-8
CCCCc1ccc(S(=O)(=O)NC(=O)C2(C)CCN2C(=O)C/C=C/c2ccccc2)cc1 (centres undefined)	3%	?	-20%	.	?	25
Cc1ccc(Nc2nc(-c3sc(N)nc3C)cs2)cc1	?	-76%	-11%	16%	?	-20
O=C(c1ccccc1)N1N=C(c2ccccc2O)CC1c1ccccc1 (centres undefined)	?	21µM*	-33%	.	?	13
COCCCNC(=O)C[C@@H]1C[C@@]2(C(=O)OC)CCCCC=C2N(CCc2ccc(OC)c(OC)c2)C1=O	.	-15%	.	.	?	24
CCCCCc1c(C)c(C#N)c2nc3ccccc3n2c1-n1ccnc1C	8%	-16%	-78%	0%	-14%	53
